Bioassay records deposited in PubChem BioAssay by National Center for Advancing Translational Sciences (NCATS).
AmpC inh detg = qHTS Inhibitors of AmpC Beta-Lactamase (assay with detergent). Potency, µM (doses to about 114 µM), for inactives: at the highest dose activity change, negative = inhibition, actives largely listed as inhibitors. AmpC hydrolysis of nitrocefin, absorbance 480 nm, 0.01% Triton. P00811. 370,000 compounds, 0.041% hits. AID 485294, 2010;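 note: 0% = no-compound wells and -100% = no-enzyme wells; nearly all actives have a fitted effect of over 25% in size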
Target sequence (P00811 whole entry, looked up): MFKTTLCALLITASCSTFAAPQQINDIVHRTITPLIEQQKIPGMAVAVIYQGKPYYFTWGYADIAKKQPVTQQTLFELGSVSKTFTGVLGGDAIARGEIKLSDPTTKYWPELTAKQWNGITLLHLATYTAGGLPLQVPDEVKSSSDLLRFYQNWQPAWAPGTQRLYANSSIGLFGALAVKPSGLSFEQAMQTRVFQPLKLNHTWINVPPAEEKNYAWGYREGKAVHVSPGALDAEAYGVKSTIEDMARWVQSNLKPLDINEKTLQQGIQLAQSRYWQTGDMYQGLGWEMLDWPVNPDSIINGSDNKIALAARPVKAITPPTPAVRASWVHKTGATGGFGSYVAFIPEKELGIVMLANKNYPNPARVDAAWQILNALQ
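20 mM phosphate pH 7.0 + 0.01% (detergent screen) or 0.0001% Triton X-100; 5.3 nM AmpC reagent; cpd preinc 15 min RT; nitrocefin (800 uM stock) to start; A480 q20 s × 4 min; Activity was normalised to no-enzyme and no-compound control wells.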
AmpC no deterg = qHTS Inhibitors of AmpC Beta-Lactamase (assay without detergent). P00811. AmpC nitrocefin hydrolysis, absorbance 480 nm, 0.0001% Triton. Potency, µM (top dose mostly 57.1 µM), for inactives: top-dose activity change, negative = inhibition, hits mostly inhibitors. 330,000 compounds, 0.52% hits;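 note: plate controls were no compound for no effect and no enzyme for full effect; nearly all actives have a fitted effect of over 20% in size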
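AmpC (5.3 nM in the dispensed reagent) in 20 mM phosphate pH 7.0 with 0.01% (detergent screen) or 0.0001% Triton X-100 was preincubated with compounds for 15 min at room temperature. Nitrocefin was then added from an 800 uM solution, and hydrolysis was followed at 480 nm.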
Giardia FBPA inh = qHTS Assay for Inhibitors of Fructose-1,6-bisphosphate Aldolase from Giardia Lamblia | A8B2U2 | purified Giardia FBPA | Potency, µM (doses to about 59.6 µM), without a hit: top-dose activity, negative = inhibition, most hits filed as inhibitors | 290,000 compounds, 0.71% hits; note: nearly all actives have a fitted effect of over 55% in size
Target sequence (A8B2U2 whole entry, looked up): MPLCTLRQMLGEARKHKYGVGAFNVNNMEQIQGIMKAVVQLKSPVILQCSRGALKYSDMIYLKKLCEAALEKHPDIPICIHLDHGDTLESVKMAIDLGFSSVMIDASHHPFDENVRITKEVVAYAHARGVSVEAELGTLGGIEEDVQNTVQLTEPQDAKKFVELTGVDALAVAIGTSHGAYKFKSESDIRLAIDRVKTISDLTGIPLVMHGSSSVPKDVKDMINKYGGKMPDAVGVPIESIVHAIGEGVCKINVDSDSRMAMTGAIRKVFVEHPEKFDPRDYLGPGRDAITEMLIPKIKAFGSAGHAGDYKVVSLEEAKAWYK
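Giardia FBPA (40 nM reagent) was preincubated 10 min at RT with compound (up to 57.5 uM final), then substrate plus GAPDH/TPI/NAD/arsenate coupling system with diaphorase/resazurin was added; resorufin fluorescence (525/598 nm) was read after 20 min.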
Sm TGR inh = qHTS Assay for the Inhibitors of Schistosoma Mansoni Peroxiredoxins | Potency, µM (top dose mostly 114 µM), for the others: at the top dose activity change, negative = inhibition, hits mostly inhibitors | 360,000 compounds, 3% hits | Schistosoma mansoni thioredoxin glutathione reductase (TGR), Q962Y6 | purified TGR, DTNB reduction, TNB absorbance 405 nm; note: nearly all actives have a fitted effect of over 60% in size
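First, TGR (20 nM dispensed) and NADPH were mixed with compound. Second, a 15 min room-temperature incubation followed. Third, further NADPH and then DTNB were added to start the reaction. Finally, TNB absorbance was monitored kinetically.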
* marks the source's active call; other numbers are inactive results; ? = inconclusive; / = no result shown; ! = a repeat was not active; [ ] = another dose, or the depositor's remark. A selection: hits, their analogues and other compounds. The true share with any hit is near 3.6%. Calls come from the whole dose curve; as a rule, active = well fitted curve in the direction sought with a large enough effect; inconclusive = small, poorly fitted or top-dose-only effect, or another doubt; inactive = no such curve, though single readings can be large; an effect the other way counts as inactive or inconclusive. Unless noted, % is set by controls: 0 for no effect and ±100 for the full control effect; potency is the fitted concentration of half-maximal effect.

SMILES	AmpC inh detg	AmpC no deterg	Giardia FBPA inh	Sm TGR inh
Cc1ccc(CNC(=O)C2CCCN(C(=O)Nc3ccc(F)cc3)C2)cc1 (configuration not stated)	-7.7%	0.2%	5.4%	1.0%
COc1cccc(-c2nc(=S)c3c(n2Cc2ccco2)CCCC3)c1	2.5%	-23.2%	-4.4%	?
COC(=O)c1ccc(-n2ccnc2)cc1	-1.9%	-1.2%	7.3%	0.1%
CCOc1ccc(-c2nnc(SCC(=O)Nc3ccc(C)cc3Cl)o2)cc1	27.0%	/	/	17.8µM*
CCCN1C(=O)C2(c3ccccc31)c1c(oc3cc(C)c(C)cc3c1=O)C(=O)N2CCCOC (configuration not stated)	-1.5%	/	/	4.5%
Cc1noc(C)c1S(=O)(=O)N1CCc2nc(COc3ccccc3)c3c(c2C1)CO[C@@H](C)C3	/	/	4.5%[12.9 µM]	/
O=C(CCl)N(c1ccccc1)C1CCCCC1	-4.5%	-3.9%	?	3.16µM*
O=C(CCl)Nc1cn(-c2ccccc2)nc1-c1ccccc1	3.5%	-16.5%	-5.5%	17.8µM*
O=C(c1ccc(CS(=O)(=O)c2ccccc2)o1)N1CCC2(CC1)OCCO2	-11.7%	-2.1%	-3.8%	22.4µM*
Cc1cc(S(=O)(=O)Nc2ccc3oc4c(c3c2)CCCC4)ccc1Cl	16.2%	/	/	-1.6%
COc1ccc(-c2ccc(CCC(=O)O)n2-c2ccccc2O)cc1	8.3%	-25.5%	-8.0%	28.2µM*!
O=c1[nH][nH]c(-c2ccccc2O)c1C(C[N+](=O)[O-])c1ccc(Cl)cc1Cl (configuration not stated)	-1.3%	-13.6%	-18.5%	-30.2%
COc1ccc(NS(=O)(=O)c2ccc(OCC(=O)N3CCOCC3)cc2)cc1Cl	-8.0%	32.8%	/	-21.0%
CCOC(=O)c1c(C)oc2c1c1c(c3ccccc32)OCN(Cc2ccccn2)C1	-2.6%	5.5%	?	0.355µM*
COc1cc2c(cc1O)C(Cc1ccc(O)cc1)[N+](C)([O-])CC2 (configuration not stated)	-8.3%	-5.1%	-7.9%	?
CCN1CCCC1CNC(=O)CN(C)S(=O)(=O)c1ccc(Cl)cc1 (configuration not stated)	?	-12.4%	-24.6%	-5.6%
COc1ccc2cc(C(c3nnnn3Cc3ccc(F)cc3)N3CCCCCC3)c(=O)[nH]c2c1 (configuration not stated)	-0.1%	31.0%	?	15.8µM*
COc1ccc(S(=O)(=O)N2CCN(C3CC4CCC3C4)CC2)cc1 (configuration not stated)	-7.5%	-13.0%	-22.9%	0.4%
O=C1CN(CC(=O)Nc2cccc(Cl)c2Cl)c2ccccc2N1	-14.7%	-15.6%[11.4 µM]	-11.8%	50.1µM*
CCCn1c(N)c(C(=O)COC(=O)c2cccc(S(=O)(=O)N3CCOCC3)c2)c(=O)[nH]c1=O	-0.1%	-5.4%	/	-0.7%
CC(=O)N1N=C(c2ccco2)CC1c1cccs1 (configuration not stated)	0.9%	-12.4%	-4.6%	44.7µM*
CS(=O)(=O)Nc1cccc(C2=NN(C(=O)c3ccccc3)C(c3cccs3)C2)c1 (configuration not stated)	7.0%	-13.9%	-6.4%	9.3%
O=C(c1cc(-c2ccco2)on1)N1CCN(c2ccccc2)CC1	-7.4%	3.16µM*	1.2%	-35.5%
O=C(O)CCn1cc(C=C2C(=O)NC(=S)NC2=O)c(-c2ccccc2)n1	-6.6%	2.3%	-24.2%	79.4µM*
COc1ccc(S(=O)(=O)Cc2ccc(C(=O)N3CCOCC3)o2)cc1	?	-2.0%	7.7%	28.2µM*
SMILES	AmpC inh detg	AmpC no deterg	Giardia FBPA inh	Sm TGR inh
O=S(=O)(NCC(c1ccco1)S(=O)(=O)c1ccccc1)c1cc(F)ccc1F (configuration not stated)	-0.8%	/	/	7.08µM*
CCCCN(C(=O)CSCC(=O)Nc1ccc(C)cc1)c1c(N)n(Cc2ccccc2)c(=O)[nH]c1=O	?	2.2%	/	-11.8%
C=Cc1ccc(CN2C(=O)N(c3cccc(Cl)c3)S(=O)(=O)c3ccccc32)cc1	-2.2%	/	/	3.5%
CCOC(=O)c1c(C)oc2c1c(CN1CCN(C(=O)OCC)CC1)c(O)c1ccccc12	-5.9%	0.0%	?	0.562µM*
COC(=O)c1ccc(C(NC(=O)OCc2ccccc2)/C(F)=C/[C@@H](C)C(=O)NCCO)cc1 (some centres not stated)	/	/	8.7%	/
COc1ccc(NC(=O)Nc2nnc(CC(=O)Nc3ccccc3)s2)cc1	0.5%	-36.7%	2.8%	6.2%
COc1ccc(-n2cnnc2SCc2ncc(-c3ccccc3)o2)cc1	-10.1%	26.9%	-0.4%	?
COc1ccc(Cc2nc3ccc(C(=O)NC4CCOC4)cc3o2)cc1 (configuration not stated)	?	17.0%	2.6%	0.7%
Cc1ccc(NCc2ccccc2OCc2ccccc2F)cc1	-5.8%	-20.9%	-11.0%	-3.2%
CCCCCC(=O)NNC1CC(=O)N(c2cccc(OCC)c2)C1=O (configuration not stated)	-1.3%	20.8%	10.1%	31.6µM*
O=C(c1ccc(CNS(=O)(=O)c2ccc(Br)cc2)cc1)N1CCC2(CC1)OCCO2	-14.9%	-3.3%	6.1%	-11.9%
Cc1ccc(S(=O)(=O)N2CCCCC2)cc1C(=O)NCC1CCCO1 (configuration not stated)	-9.7%	-0.7%	/	8.4%
Cn1cc(CN2CCN(Cc3ccccc3)CC2)c(-c2cccc(Cl)c2)n1	8.5%	120.6%	-0.2%	31.6µM*
COc1ccccc1-c1nn2c(=O)cc(CN3CCN(C(=O)/C=C/c4ccccc4)CC3)nc2s1	-1.4%	/	/	-23.2%
Cc1ccc2[nH]c(=O)c(CN(Cc3ccco3)C(=O)c3cccs3)cc2c1	?	-9.9%	1.0%	-13.2%
COC(=O)CN1C(=O)S/C(=C/c2ccc(N3CCCCC3)o2)C1=O	-0.7%	78.7%	?	7.08µM*
CC(NC(=O)CNC(=O)c1cccs1)c1cccc(C(F)(F)F)c1 (configuration not stated)	/	-10.6%	/	/
CCN(CC)C1=N/C(=C\c2ccc(OC)cc2)C(=O)N1c1ccccc1	-11.0%	-22.0%	-2.6%	6.5%
C=CCOC(=O)/C(=C/c1ccco1)NC(=O)/C=C/c1ccccc1	9.0%	-18.7%	-2.1%	39.8µM*
COc1ccc(S(=O)(=O)NCCSCc2ccco2)cc1Cl	?	-32.3%	4.6%	31.6µM*
O=C1C(=O)c2ccc(-c3ccccc3)cc2-c2ccccc21	-7.5%	-23.5%	0.281µM*	-7.9%
Cc1c(C(=O)NCc2ccc(Cl)cc2)sc2nc3n(c(=O)c12)CCCC3	28.0%	/	/	?
COc1ccc(S(=O)(=O)NCC(c2ccco2)N2CCOCC2)cc1C (configuration not stated)	0.0%	/	/	-5.6%
Fc1cccc(Cl)c1C1Nc2cccc3cccc(c23)N1	2.2%	-31.2%	-8.1%	?
CCOC(=O)N1CCC(NC(=O)CS(=O)Cc2nc(-c3ccc(Cl)cc3)oc2C)CC1 (configuration not stated)	6.3%	130.4%	/	39.8µM*
COc1cccc(/C=C2\CCCCC2=O)c1	-0.4%	-9.7%	-1.1%	-31.1%
